Screening results: PubChem, National Center for Advancing Translational Sciences (NCATS)
TDP1 inh: TDP1 (human) enzyme inhibition; recombinant TDP1, AlphaScreen DNA substrate cleavage; Potency, µM (highest dose often 130 µM), for the others: top-dose activity change, negative = inhibition, usual class: inhibitors; 350,000 tested, 0.28% active; AID 485290; note: % is set by controls: 0 for no effect and ±100 for the full control effect; nearly all actives have a fitted effect of over 40% in size
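Recombinant human Tdp1 (E. coli-expressed, 1 nM final) preincubated with compounds 15 min at room temperature, then 5'-biotin/3'-phosphotyrosine-FITC DNA substrate (15 nM final) added for 5 min. AlphaScreen beads (10 ug/ml final) added 10 min; cleavage lowers signal.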
TDP1 cell CPT: growth inhibition of DT40 Tdp1-/-;hTDP1 cells with camptothecin (screen for TDP1 inhibitors); chicken DT40 Tdp1-/-;hTDP1 cells + 20 nM CPT, ATP luminescence, 48 h; AID 686979; 420,000 tested, 12% active; Potency, µM (doses to about 46.2 µM), for inactives: top-dose activity change, negative = growth inhibition, actives largely listed as inhibitors; note: % is set by controls: 0 for no effect and ±100 for the full control effect; nearly all actives have a fitted effect of over 55% in size
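Chicken DT40 Tdp1-/- cells stably complemented with human TDP1 were seeded at 400 cells/well in medium containing 20 nM camptothecin, exposed to pin-transferred compounds, and grown at 37 °C for at least 48 hr. Viability was read as ATP luminescence.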
ClpP mod: qHTS Assay for Activators of ClpP; Potency, µM (highest dose often 57.5 µM), for the others: at the top dose activity change, negative = active; AID 651965, 2013; ATP-dependent Clp protease proteolytic subunit (Bacillus subtilis (strain 168)), P80244; purified B. subtilis ClpP, FRET peptide cleavage, 20 min; 340,000 tested, 1.9% active; active = well fitted falling curve with a large enough effect; inconclusive = small, poorly fitted or top-dose-only effect; inactive = no such curve, though single readings can be large or run the other way; note: the source files actives as falling curves though it sought activators and does not explain the sign; nearly all actives have a fitted effect of over 65% in size
Target sequence (P80244 whole entry, looked up): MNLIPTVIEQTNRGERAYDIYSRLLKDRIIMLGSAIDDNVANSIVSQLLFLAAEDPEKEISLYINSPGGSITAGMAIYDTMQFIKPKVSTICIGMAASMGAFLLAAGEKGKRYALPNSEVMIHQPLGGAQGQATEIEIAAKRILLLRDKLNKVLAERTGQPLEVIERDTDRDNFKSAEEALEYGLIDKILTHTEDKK
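FRET quenching reversal measured ClpP activation: 10 microg/mL B. subtilis ClpP at pH 8 with the FRET-FV decapeptide, read at 430 nm after 320 nm excitation. The 20-min minus 0-min signal was scaled between DMSO/no-enzyme wells and ADEP (5.8 microM final).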
TDP1 cell noCPT: qHTS for Inhibitors of human tyrosyl-DNA phosphodiesterase 1 (TDP1): qHTS in cells in absence of CPT | DT40 Tdp1-/- hTDP1 cells, no CPT, ATP luminescence, 48 h | Potency, µM (top dose mostly 46.2 µM), for the others: at the highest dose activity change, negative = growth inhibition, most hits filed as inhibitors | 420,000 tested, 15% active | AID 686978, 2013; note: % is set by controls: 0 for no effect and ±100 for the full control effect; nearly all actives have a fitted effect of over 55% in size
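Cells were dispensed at 400 per well, compounds added by pin tool, plates incubated ≥48 hr at 37 °C, then CellTiter-Glo added for 30 min at room temperature before luminescence reading. Line: DT40 Tdp1-/- complemented with hTDP1; camptothecin omitted.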
An asterisk follows results filed as active; ? = inconclusive; / = not tested or not shown; [ ] = dose if it differs, or a comment. Compounds with a hit are over-represented: about 17% of the library has one in this group of screens. Unless noted, calls come from the whole dose curve; as a rule, active = well fitted curve in the direction sought with a large enough effect; inconclusive = small, poorly fitted or top-dose-only effect, or another doubt; inactive = no such curve, though single readings can be large; an effect the other way counts as inactive or inconclusive. Potency is the fitted concentration of half-maximal effect.

SMILES | TDP1 inh | TDP1 cell CPT | ClpP mod | TDP1 cell noCPT
Cc1cc2cc(C(c3nnnn3Cc3ccco3)N3CCc4ccccc4C3)c(=O)[nH]c2cc1C (centres undefined) | 5% | ? | -26% | 23µM*
CCc1ccc(S(=O)(=O)NCc2cn3ccccc3n2)s1 | 9% | ? | -8% | ?
O=c1nc2n(CCO)c3ccccc3cc-2c(=O)[nH]1 | / | 13% | 32µM* | 5%
O=C(Cn1nnc2sc(-c3ccccc3)cc2c1=O)Nc1cccc(C(F)(F)F)c1 | 7% | ? | 4% | ?
COc1ccc(/C=N/NC(=O)c2cccnc2)cc1CN1CCCc2ccccc21 | 10% | ? | / | 12µM*
COc1cccc(NC(=O)Nc2nc(SC(C)(C)C)ns2)c1 | / | 15µM* | -1% | ?
Fc1ccccc1Cc1noc(CN2CCC(OCc3cccnc3)CC2)n1 | 0% | ? | / | 23µM*
CCOC(=O)C1CCCN(C(=O)c2ccc(Cl)c(S(=O)(=O)N3CCc4ccccc43)c2)C1 (centres undefined) | / | ? | -12% | 13µM*
CN(C)CCN(C(=O)/C=C/c1cccs1)c1nc2ccc(F)cc2s1 | -5% | 21µM* | 9% | 18µM*
Cc1ccc2nc(-c3ccco3)c(Cc3ccccc3)n2c1 | / | ? | 5% | ?
COC(=O)c1ccc(NC(=O)CC2C(=O)N(c3ccccc3)C(=O)N2Cc2ccco2)cc1 (centres undefined) | 3% | ? | 2% | -40%
OCC1OC(n2cnc3c(=S)nc[nH]c32)CC1O (centres undefined) | / | 1% | 1% | -10%
Cc1cc(C)c2c(CN3CCN(C/C=C/c4ccccc4)CC3)cc(=O)oc2c1 | 8% | 29µM* | -4% | ?
O=C1NC(=S)N/C1=C/c1ccc2c(c1)OCO2 | / | ? | -1% | 5.8µM*
CCn1cc(C(=O)O)c(=O)c2cc(F)c(N/N=C/c3ccccc3[N+](=O)[O-])cc21 | -11% | 4.1µM* | -2% | 16µM*
O=C(CNC(=O)c1cccc(Cl)c1)NCCCSc1ccccc1 | -3%[0.505 µM] | ? | 0% | 23µM*
CCc1c(C)nc(N2CCN(c3ccc(F)cc3)CC2)[nH]c1=O | / | ? | 1% | -28%
COc1cc(NC(=O)CN2C(=O)CSc3ccc(S(=O)(=O)N4CCCC4)cc32)cc(OC)c1 | 8% | ? | -4% | ?
CCc1ccc(C2=CC(c3cccc(OC)c3OC)n3c(nc4ccccc43)N2)cc1 (centres undefined) | 9% | ? | 0% | ?
Cc1ccc(-c2nc(-c3nccc4ccccc34)oc2-c2ccccc2)cc1 | / | ? | 5% | 13µM*
Cc1cccc(Cn2c(=O)n(CCC(=O)NCc3ccc4c(c3)OCO4)c(=O)c3sccc32)c1 | 0% | -3% | 0% | -21%
CNC(=O)C1CCC(Cn2c(=O)c3sccc3n(Cc3cc(C)ccc3C)c2=O)CC1 (centres undefined) | 5% | ? | 1% | ?
CC1Cc2ccccc2N1S(=O)(=O)c1cccc2nsnc12 (centres undefined) | 8% | ? | 1% | ?
C=CCn1c(=O)c2ccccc2n2c(SCC(=O)Nc3sc(C)c(CC)c3C(=O)OCC)nnc12 | -3% | ? | / | 16µM*
CCOC(=O)c1ccc(N/C=C/C(=O)C(C)(C)C)cc1 | -1% | -12% | / | -14%
SMILES | TDP1 inh | TDP1 cell CPT | ClpP mod | TDP1 cell noCPT
CCN(CC)S(=O)(=O)c1cc(C)c(C)cc1OCC(=O)NC1CCCC1 | 0% | 15µM* | -2% | 21µM*
Nc1ccccc1Nc1cc(-c2ccccc2)[nH]n1 | 8% | -57% | / | 13µM*
CCOC(=O)c1cc(-c2ccc(F)cc2)n(CCC(=O)NCc2ccccc2OC)c1C | 7% | ? | -4% | ?
COc1cccc(NC(=O)c2ccc(CN3CCOCC3)cc2)c1 | 4% | -17% | 2% | ?
CCN(CC)CCNC(=S)Nc1ccc2nc(N3CCOCC3)cc(C)c2c1 | / | ? | 4% | -27%
CC1(/[N+]([O-])=C/c2ccc(F)cc2)CCCCC1=O (centres undefined) | -5% | -2% | 0% | 4%
CCCCn1c(N)c(N(CCOC)C(=O)c2cc3c(s2)CCC(C)C3)c(=O)[nH]c1=O (centres undefined) | -8% | 6% | / | -28%
Cc1ccccc1NC(=O)NC(N)=O | -2% | -3% | -3% | 7%
O=S(=O)(NCc1ccc(Cl)cc1)c1ccc2[nH]c3c(c2c1)CCCC3 | 11% | ? | ? | 5.8µM*
COc1ccc2cc(C#N)c(N3CCN(Cc4nnnn4CCC(C)C)CC3)nc2c1 | -3% | 21µM* | -19% | 18µM*
C[C@H]1CCCCO[C@@H](CN(C)S(=O)(=O)c2ccc(Cl)cc2)[C@@H](C)CN([C@@H](C)CO)C(=O)c2cc(NS(=O)(=O)c3ccccc3)ccc2O1 | / | ? | 0% | ?
COc1ccccc1NC(=O)CSc1c2c(nc3ccccc13)CCC2 | -1% | ? | 2% | ?
CCOC(=O)c1sc2nc(N3CCOCC3)c3c(c2c1N)CCCC3 | 4% | ? | 32µM* | -19%
CC(C)c1ccc(C2C(C(=O)c3ccco3)=C(O)C(=O)N2CCN2CCOCC2)cc1 (centres undefined) | 7% | 10% | 1% | 2%
CCO[C@H]1OC(C(=O)O)=C[C@@H](C(C)(C)C)[C@@H]1CCCO | / | 0% | 3% | 1%
CCOC(=O)c1c(C)[nH]c(CCC(=O)NCc2ccc(OC)c(OC)c2)c1C | -5% | -9% | 0% | -10%
COC(=O)c1ccccc1NC(=O)c1noc2c1CCC2 | 11µM* | -3% | -3% | -25%
O=C(Cc1ccc(S(=O)(=O)N2CCOCC2)s1)NCCOc1ccccc1 | / | 4% | 8% | 3%
CCc1ccc2oc(C(=O)NCC(c3ccc(Cl)cc3)N3CCOCC3)c(C)c2c1 (centres undefined) | -2% | 8.2µM* | -2% | 8.2µM*
Cc1noc(C)c1COc1ccc(C(=O)NNC(=O)c2ccccc2)cc1 | / | 5.2µM* | 1% | 4.6µM*
CCN(CC)CCN(C(=O)CCS(=O)(=O)c1ccccc1)c1nc2cc(C)cc(C)c2s1 | 5% | 21µM* | 1% | ?
CCC(C)Sc1oc(-c2ccco2)nc1S(=O)(=O)c1ccc(C)cc1 (centres undefined) | 0% | ? | -9% | ?
O=C(Nc1nc(-c2ccccn2)cs1)c1cc2ccccc2o1 | 10% | ? | / | 7.3µM*
Cc1cccc(NC(=S)NC2CCCC2)c1 | -5% | ? | -5% | 15µM*
CCN(C(=O)COC(=O)c1ccccc1NCc1ccco1)c1c(N)n(Cc2ccccc2)c(=O)[nH]c1=O | / | ? | 4% | ?
COc1ccc(CN2CCN(Cc3ccc(C)cc3)CC2)c(OC)c1 | / | -21% | -1% | ?
CCOC(=O)Cc1ccc(NC(=O)NCc2cccn2Cc2ccccc2)cc1 | 10% | 13µM* | 1% | 21µM*
COc1cc(NC(=O)CC2C(=O)N(c3cccc(C)c3)C(=O)N2Cc2ccco2)cc(OC)c1 (centres undefined) | 8% | ? | -1% | 23µM*
COc1ccc(CN2CCN(S(=O)(=O)c3ccccc3)CC2)c(OC)c1 | -2% | ? | 0% | 15µM*
